Each structure is given as a SMILES string. The panel holds about 83,000 compounds, 20% with a hit somewhere; the sample as a whole holds those more often.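 Cells were grown in 96-well plates and exposed to the test compound at a single concentration for 48 hours; results are reported as percent growth, with values below 10 considered active.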 A number with no mark means an inactive call. Calls of active or inactive are those of the source.

Among the test systems are HCT-15 colon; HT29 colon; SNB-75 CNS; SNB-19 CNS; U251 CNS; PC-3 prostate; SK-MEL-5 melanoma; UACC-62 melanoma; LOX IMVI melanoma; SK-MEL-28 melanoma.
Holding throughout (experiment): NCI-60 one-dose screen, 48 h (100 = growth as untreated, 0 = no growth, -100 = all killed)
Common to all, as to settings: 10 µM

With `N#CCc1csc(Cc2ccccc2)n1`, the growth is 109% with HCT-15 colon; 98% with HT29 colon; 101% in the test with SNB-75 CNS; 101% in the test with SNB-19 CNS; 103% in the test on U251 CNS; 109% in the test with PC-3 prostate. In addition, the growth with SK-MEL-5 melanoma was 102%; in the test on UACC-62 melanoma it was 103%; with LOX IMVI melanoma, 95.9%; in the test with SK-MEL-28 melanoma it was 108%.
Regarding `O=C(CN1CCN(C(=O)c2ccccc2)CC1)Nc1ccccc1SCc1ccccc1`, the growth in the test with HCT-15 colon is 87.3%; with HT29 colon, 81%; in the test with SNB-75 CNS, 75.6%; with SNB-19 CNS, 90.7%; with U251 CNS, 90.8%; in the test on PC-3 prostate, 57.9%. Moreover, the growth with SK-MEL-5 melanoma was 56.9%; in the test with UACC-62 melanoma it was 52%; in the test on LOX IMVI melanoma, 73.9%; in the test on SK-MEL-28 melanoma, 98.2%.
Regarding `O=C1C=C(Nc2cccc(Br)c2)c2ccccc2C1=O`, the growth was 22.7% with HCT-15 colon; 111% in the test on HT29 colon; 12% with SNB-75 CNS; 43.6% with SNB-19 CNS; 31.3% in the test on U251 CNS; 37.4% in the test with PC-3 prostate. Further, the growth was 15.8% in the test on SK-MEL-5 melanoma, 46.8% in the test on UACC-62 melanoma, 37.5% in the test with LOX IMVI melanoma and 56.7% in the test with SK-MEL-28 melanoma.
Take `Cc1c(Cl)cccc1NC(=O)CN1CCOCC1`: the growth was 99% in the test with HCT-15 colon; 84.2% in the test on HT29 colon; 88.9% in the test on SNB-75 CNS; 117% in the test with SNB-19 CNS; 106% in the test with U251 CNS; 102% with PC-3 prostate. Also, the growth in the test with SK-MEL-5 melanoma was 101%; with UACC-62 melanoma it was 103%; in the test with LOX IMVI melanoma, 97.4%; in the test with SK-MEL-28 melanoma it was 109%.
As to `CCc1ccc(-c2ccc(-n3nc(C)c4c(N)nc(Cc5ccccc5)nc43)cc2)cc1`, the growth with HCT-15 colon is 60.6%; with HT29 colon it was 78.8%; in the test on SNB-75 CNS, 65%; with SNB-19 CNS, 66.3%; in the test on U251 CNS it was 68%; in the test with PC-3 prostate it was 54.7%. Also, the growth is 95.5% in the test on SK-MEL-5 melanoma, 73.1% in the test on UACC-62 melanoma, 51.1% with LOX IMVI melanoma and 92.4% in the test on SK-MEL-28 melanoma.
On to `Cc1c(Cl)cccc1NC(=O)CCCl`, for which the growth in the test with HCT-15 colon is 110%; in the test on HT29 colon, 95.4%; in the test with SNB-75 CNS, 98.1%; with SNB-19 CNS, 96.7%; in the test on U251 CNS it was 91%; with PC-3 prostate, 94.3%. Besides, the growth in the test on SK-MEL-5 melanoma was 104%; in the test on UACC-62 melanoma, 93.2%; with LOX IMVI melanoma, 101%; with SK-MEL-28 melanoma it was 108%.
On to `O=C(Nc1ccc(NS(=O)(=O)c2ccc(F)cc2)cc1)C12CC3CC(CC(C3)C1)C2`, for which the growth with HCT-15 colon was 86.8%; in the test with HT29 colon, 89.6%; in the test with SNB-75 CNS, 90%; with SNB-19 CNS, 93.7%; in the test on U251 CNS it was 91.3%; with PC-3 prostate it was 78.8%. In addition, the growth was 93.9% with SK-MEL-5 melanoma, 92.4% in the test on UACC-62 melanoma, 92.2% in the test on LOX IMVI melanoma and 99.9% with SK-MEL-28 melanoma.
For the molecule `O=C(CNc1nnc(-c2cccnc2SCc2ccccc2)s1)Nc1nc(Cl)cc(Cl)n1`, the growth with HCT-15 colon was 108%; in the test with HT29 colon, 123%; with SNB-75 CNS, 74.1%; in the test on SNB-19 CNS, 103%; in the test on U251 CNS, 119%; in the test on PC-3 prostate, 112%. Moreover, the growth was 113% in the test on SK-MEL-5 melanoma, 108% in the test on UACC-62 melanoma, 105% in the test on LOX IMVI melanoma and 110% with SK-MEL-28 melanoma.
In the case of `CS(=O)(=O)c1nccc(-c2c(-c3cccc(OCc4ccc(F)cc4)c3)nc3sccn23)n1`, the growth in the test with HCT-15 colon is 59.2%; in the test on HT29 colon, 82.9%; in the test with SNB-75 CNS it was 95.9%; with SNB-19 CNS it was 83.2%; with U251 CNS, 96.6%; with PC-3 prostate it was 59.3%. The growth in the test with SK-MEL-5 melanoma is 5.39% (active); with UACC-62 melanoma it was 60.1%; with LOX IMVI melanoma, 36.6%; in the test with SK-MEL-28 melanoma it was 62.8%.
Turning to `CCCC1(CN2c3ccccc3Sc3ccc(Cl)cc32)CCN(CC)C1` (stereo not given), the growth in the test with HCT-15 colon was 3.6% (active); in the test with HT29 colon, -68% (active); in the test with SNB-75 CNS, 1.99% (active); in the test on SNB-19 CNS it was -36.3% (active); in the test on U251 CNS, -92% (active); in the test with PC-3 prostate it was 5.75% (active). In addition, the growth is -95.9% (active) with SK-MEL-5 melanoma, -21.4% (active) in the test on UACC-62 melanoma, -100% (active) in the test on LOX IMVI melanoma and -67.8% (active) in the test with SK-MEL-28 melanoma.
For `CN(C)c1nc(N)c2nccnc2n1`, the growth is 120% in the test on HCT-15 colon; 110% in the test with HT29 colon; 84.8% with SNB-75 CNS; 104% in the test with SNB-19 CNS; 112% in the test on U251 CNS; 104% with PC-3 prostate. The growth in the test on SK-MEL-5 melanoma was 107%; in the test with UACC-62 melanoma it was 98%; with LOX IMVI melanoma, 95.1%; in the test on SK-MEL-28 melanoma, 118%.
With `Oc1cccc(-c2nc3sccn3c2-c2ccncn2)c1`, the growth in the test on HCT-15 colon was 93.2%; with HT29 colon, 54.8%; in the test with SNB-75 CNS, 39.4%; in the test on SNB-19 CNS it was 111%; in the test with U251 CNS, 114%; in the test on PC-3 prostate it was 84.6%. In addition, the growth with SK-MEL-5 melanoma is 90.6%; with UACC-62 melanoma, 14.5%; with LOX IMVI melanoma, 36.2%; in the test on SK-MEL-28 melanoma, 33.9%.
As to `CN(C)c1ccc(/C=N/NC(=O)c2ccccc2Nc2cccc(C(F)(F)F)c2)cc1`, the growth was 78.2% in the test on HCT-15 colon; 97.2% in the test with HT29 colon; 94.4% in the test with SNB-75 CNS; 92.7% in the test on SNB-19 CNS; 81.1% in the test with U251 CNS; 76.1% with PC-3 prostate. Moreover, the growth in the test with SK-MEL-5 melanoma was 81.8%; in the test with UACC-62 melanoma, 86.3%; in the test with LOX IMVI melanoma it was 65.3%; in the test with SK-MEL-28 melanoma, 91.2%.
For `O[C@@H]1CO[C@H]2[C@@H]1OC[C@@H]2O`, the growth with HCT-15 colon is 102%; with HT29 colon it was 103%; in the test on SNB-75 CNS, 91.1%; with SNB-19 CNS, 99.5%; in the test with U251 CNS it was 108%; in the test on PC-3 prostate, 90%. Also, the growth was 116% with SK-MEL-5 melanoma, 103% in the test with UACC-62 melanoma, 97% in the test on LOX IMVI melanoma and 113% with SK-MEL-28 melanoma.
Take `C=CCN(CC=C)C(=O)[C@H](CC)[C@@H]1CC[C@@H](C)[C@@H]([C@H](C)[C@@H](O)[C@@H](C)C(=O)[C@H](CC)C2O[C@]3(C=CC(=O)[C@]4(CC[C@@](C)([C@H]5CC[C@](O)(CC)[C@H](C)O5)O4)O3)[C@H](C)C[C@@H]2C)O1` (stereo not given in full): the growth in the test on HCT-15 colon was 11.5%; in the test with HT29 colon it was 16.7%; in the test with SNB-75 CNS it was 38.7%; with SNB-19 CNS it was 23.8%; in the test with U251 CNS, 30.5%; in the test with PC-3 prostate, 14.7%. Further, the growth in the test with SK-MEL-5 melanoma was -12.3% (active); in the test with UACC-62 melanoma it was 10.7%; in the test with LOX IMVI melanoma, 36.9%; in the test on SK-MEL-28 melanoma, 19.8%.

The values above are taken from PubChem BioAssay (NCI).
